Assay outcomes (PubChem)
In the library only some 10% were active in any assay of this set; here they are far more common.
PNC inhibitor – High Content Assay for Compounds that inhibit the Assembly of the Perinucleolar Compartment; PC3M PTB-GFP, PNC prevalence imaging, 16 h; stronger effect = lower value; activity change (PNC), negative = inhibition, % at 10 µM; 140,000 tested, 3.1% active;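 active means readout at or below -70, meaning at least 70% loss of cells showing the perinucleolar compartment, a nuclear body marking cancer cells; inconclusive means readout between -30 and a set limit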;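 further: plate controls were DMSO wells for no effect and camptothecin positive control wells for full effect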
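Read-out is percentage of cells bearing a perinucleolar compartment, from automated 20x imaging of fixed, Hoechst-stained PC3M PTB-GFP cells. Cells were seeded 4 h, then exposed 16 h to compound (23 nl of library stock) in duplicate plates.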
KinaseGlo FLuc – Counterscreen for Luciferase (Kinase-Glo TM) Inhibition | Kinase-Glo luciferase, ATP luminescence, 8 min | Luciferin 4-monooxygenase (Photuris pensylvanica), Q27757 | Potency, µM (doses to about 38.3 µM), without a hit: top-dose activity change, negative = inhibition, usual class: inhibitors | 200,000 tested, 0.28% active; active means well fitted inhibition curve with a large enough effect; inconclusive means small, poorly fitted or top-dose-only effect; further: potency means the concentration at half of the fitted maximal effect; nearly all actives have a fitted effect of over 60% in size
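Compounds were added to a substrate mix at pH 7.2 (50 mM imidazole, 10 uM ATP, within the enzyme's linear range), followed by Kinase-Glo detection reagent; luminescence was measured after 8 minutes at ambient temperature.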
HPGD inh – qHTS Assay for Inhibitors of HPGD (15-Hydroxyprostaglandin Dehydrogenase). purified HPGD, NADH fluorescence kinetic, PGE2 substrate. Potency, µM, without a hit: at the top dose activity change, negative = inhibition, most hits filed as inhibitors. AID 894, 2007. 150,000 tested, 4.3% active. 15-hydroxyprostaglandin dehydrogenase [NAD(+)] (Homo sapiens), P15428; further: potency means the concentration at half of the fitted maximal effect
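NADH formation kinetics: reaction with 30 uM PGE2 and 1 mM NAD+ (final), 20 nM enzyme, Tris-HCl pH 8 with Tween 20, after 15 min compound preincubation at room temperature. Fluorescence change, last versus first of five reads.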
Lamin A splicing – qHTS Assay for Modulators of Lamin A Splicing; Potency, µM (series often up to 46.1 µM), for inactives: top-dose ratio change, negative = inhibition, most hits filed as inhibitors; HeLa LMNA splicing GFP/RFP minigene ratio, 48 h; 200,000 tested, 0.01% active; active means well fitted inhibition curve with a large enough effect in the signal ratio, with a control signal flat, not every such curve was filed as active; inconclusive means small, poorly fitted or top-dose-only effect, or effect the other way, or a change in a side signal; the % refers to the signal ratio; further: potency means the concentration at half of the fitted maximal effect
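S3 HeLa cells stably expressing lamin A-EGFP splicing minigene plus DsRed2, 600 cells/well, 48 h compound exposure at 37C. Laser-scanning cytometry; analysed as GFP (500-530 nm)/RFP (575-640 nm) total intensity ratio; 0.5% DMSO vehicle.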
ALDH1A1 inh – qHTS Assay for Inhibitors of Aldehyde Dehydrogenase 1 (ALDH1A1). Purified ALDH1A1, NADH fluorescence, propionaldehyde substrate. Aldehyde dehydrogenase 1A1 (Homo sapiens), P00352. Potency, µM (doses to about 75.3 µM), for inactives: top-dose activity, negative = inhibition, hits mostly inhibitors. 220,000 tested, 7.3% active;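 further: potency means the concentration at half of the fitted maximal effect; plate controls were no enzyme wells and a reference inhibitor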
Target sequence (P00352 whole entry, looked up): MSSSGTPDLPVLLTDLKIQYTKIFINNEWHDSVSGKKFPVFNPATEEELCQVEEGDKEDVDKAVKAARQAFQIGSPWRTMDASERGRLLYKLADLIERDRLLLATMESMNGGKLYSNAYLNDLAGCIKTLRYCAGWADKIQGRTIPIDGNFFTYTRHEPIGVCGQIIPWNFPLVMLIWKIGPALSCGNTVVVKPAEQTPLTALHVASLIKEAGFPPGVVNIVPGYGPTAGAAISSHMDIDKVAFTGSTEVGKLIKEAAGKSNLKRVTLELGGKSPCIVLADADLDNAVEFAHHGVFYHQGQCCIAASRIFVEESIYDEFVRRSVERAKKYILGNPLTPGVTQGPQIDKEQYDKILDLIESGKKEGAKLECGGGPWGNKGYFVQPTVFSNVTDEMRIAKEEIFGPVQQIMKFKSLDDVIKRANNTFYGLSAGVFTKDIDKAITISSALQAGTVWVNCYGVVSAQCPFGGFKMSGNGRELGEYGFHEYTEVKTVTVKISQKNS
IMPase inh – qHTS Assay for Identifying the Cell-Membrane Permeable IMPase Inhibitors. Inositol monophosphatase 1 (Rattus norvegicus), P97697. CHO-M1 cells, IP1 accumulation, HTRF TR-FRET ratio. inhibition (IP1 accumulation), % at 46.1 µM. 120,000 tested, under 10 active; active means well fitted curve in the direction sought with a large enough effect in the signal ratio, not every such curve was filed as active; inconclusive means small, poorly fitted or top-dose-only effect, or a change in a side signal; inactive means no such curve, though single readings can be large or run the other way; the % refers to the signal ratio;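 further: cells stimulated with carbachol in lithium chloride buffer; plate controls were DMSO basal wells for no effect and reference inhibitor wells for full effect; higher means more IMPase inhibition seen as more IP1 and lower FRET ratio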
Target sequence (P97697 whole entry, looked up): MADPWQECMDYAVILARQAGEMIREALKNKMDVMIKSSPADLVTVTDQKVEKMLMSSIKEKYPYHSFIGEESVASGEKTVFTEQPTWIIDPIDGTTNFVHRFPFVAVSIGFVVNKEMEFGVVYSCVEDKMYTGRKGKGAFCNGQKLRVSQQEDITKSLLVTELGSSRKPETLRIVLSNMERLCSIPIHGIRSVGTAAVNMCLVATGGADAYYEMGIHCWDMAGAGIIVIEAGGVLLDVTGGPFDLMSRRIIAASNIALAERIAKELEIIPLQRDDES
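Elevated IP1 in lysates lowers TR-FRET signal (665/620 ratio and 620 channel reported). Cells were CHO-M1, given carbachol (50 uM as added) plus 50mM LiCl, pH 7.4, 30 min, 37C; compounds titrated up to 46 uM; AC50 by Hill equation.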
An asterisk follows results filed as active; ? = inconclusive; . = not tested or not shown; [ ] = another dose, or the depositor's remark. Unless noted, the call rests on the fitted dose curve; in most records, active means well fitted inhibition curve with a large enough effect (not every such curve was filed as active); inconclusive means small, poorly fitted or top-dose-only effect, or another doubt; inactive means no such curve, though single readings can be large or run the other way. Unless noted, on the % scale 0 is the no-effect control and ±100 the full control effect.

SMILES	PNC inhibitor	KinaseGlo FLuc	HPGD inh	Lamin A splicing	ALDH1A1 inh	IMPase inh
COc1ccc(NS(=O)(=O)c2cnc(N)nc2)cc1Cl	.	.	.	-7.5%[46 µM]	.	.
CCc1cc2c(nc1CC)CCN(CC/C(C)=N/OC[C@@H](O)[C@@H]1O[C@@H]3OC(C)(C)O[C@@H]3[C@H]1O)C2	.	.	.	.	-3.4%[13.5 µM]	.
COc1ccc(-n2cc(C(=O)OCc3ccc(F)c(F)c3)c3ccccc3c2=O)cc1	.	.	.	-12.2%[46 µM]	.	.
Cc1ccc(C(=O)C(C)OC(=O)c2n[nH]c(=O)c3ccccc23)cc1 (stereo not given)	-8.3	-0.5%	14.1µM*	3.5%	16.0%	-3.1
CC(C)CNC(=O)CCCc1c[nH]c2ccccc12	-3.4	-2.5%	14.1µM*	2.1%	-1.5%	6.5
COc1ccc(NC(=O)N2CCC(CN3CCCC3)CC2)c(OC)c1	.	.	.	-1.5%[46 µM]	.	.
O=C(O)COc1ccc(/C=C2\SC(=Nc3ccccc3)N(c3ccccc3)C2=O)cc1	.	0.4%	.	.	17.8µM*	.
CCOc1ccc(-c2nnc(SCC(=O)NCCc3ccccc3)nc2-c2ccc(OCC)cc2)cc1	.	.	.	-11.0%[46 µM]	.	.
COc1cc(C)nc(N2CCCC(C(=O)Nc3ccccc3Br)C2)n1 (stereo not given)	.	0.3%	.	-0.6%[46 µM]	8.8%	.
C=C(C)[C@H]1CC[C@]2(CO)CC[C@]3(C)[C@@H](CC[C@H]4[C@@]5(C)CC[C@@H](O)C(C)(C)[C@@H]5CC[C@@]43C)[C@H]12	.	-1.5%[17.1 µM]	-5.7%	?	10.7%[20.9 µM]	5.8[20.6 µM]
C=CC1=C2C=C(C3CC3)N(c3ccc(OC)cc3)C=C2C(=O)C(C)(OC(=O)c2ccco2)C1=O (stereo not given)	.	-0.4%[7.66 µM]	-7.7%	-11.5%[9.22 µM]	10.3%[13.5 µM]	.
Cc1cccc(CS(=O)(=O)Cc2ccc(C(=O)NC(C)c3ccccc3)o2)c1 (stereo not given)	.	.	.	24.3%[46 µM]	.	.
O=C(COc1ccc2c(c1)CCC2)N1CCc2ccccc21	-80.6*	-3.2%	-10.4%	-2.8%	-10.7%	8.5
CC(=O)c1cccc(NC(=S)NCc2ccco2)c1	.	3.6%	.	2.5%[46 µM]	-8.0%	.
NNC(=O)c1nc[nH]c1C(=O)Nc1ccccc1[N+](=O)[O-]	.	-3.5%	.	-7.5%[46 µM]	0.794µM*	.
COc1cc(/C=C2/C(=N)N3OC(C)=CC3=NC2=O)ccc1OC(=O)c1ccco1	.	-0.7%	.	-7.0%[46 µM]	5.62µM*	.
COc1ccc(C(=O)c2ccc(Cl)cc2)c2ccccc12	-1.4	-1.9%	-6.7%	-16.6%	-5.5%	-4.1
COc1ccc(S(=O)(=O)Nc2cc(Cl)ccc2OC)cc1	?	-9.0%	-17.9%	?	4.3%	2.0
O=[N+]([O-])c1ccc(NCCCNS(=O)(=O)c2ccccc2)cc1	.	0.4%	.	7.2%[46 µM]	17.8µM*	.
COc1cc(-c2nc(-c3ccccn3)no2)cc(OC)c1OC	32.7	9.5%	-12.8%	0.2%	?	-8.9
Cc1ccc2[nH]c3c(=O)n(CC(=O)N4CCCCC4)ncc3c2c1	.	.	.	-6.2%[46 µM]	.	.
CCOc1ccc(C(=O)NCc2ccc3c(c2)CCN3C(=O)c2ccc(Cl)cc2)cc1	.	.	.	-13.4%[46 µM]	.	.
COc1ccc(OC)c(C(=O)CSc2nnc(Cc3cccs3)n2C)c1	?	0.6%	-20.9%	10.4%	22.4µM*	9.3
CCN1CCN(CCCOc2ccccc2-c2ccccc2)CC1	.	-1.8%	.	.	11.2µM*	.
COC(=O)c1ccc(CNCC(=O)Nc2ccc(C(=O)OC)cc2)cc1	16.7	0.0%	28.2µM*	?	-5.3%	.
SMILES	PNC inhibitor	KinaseGlo FLuc	HPGD inh	Lamin A splicing	ALDH1A1 inh	IMPase inh
O=C(NN=C1C2CC3CC(C2)CC1C3)c1ccncc1	-25.7	-4.6%	1.5%	6.4%	-8.0%	5.8
CCc1ccc(Nc2nnc(SCc3cc(=O)n4ccsc4n3)s2)cc1	-25.1	-4.2%	20µM*	?	?	5.1
O=c1c(Cc2ccccc2)c(O)ccn1Cc1ccc2c(c1)OCO2	.	1.1%	.	-4.6%[46 µM]	2.24µM*	.
CN(C)c1ccc(NC2=C(Cl)C(=O)c3ccccc3C2=O)cc1	26.3	-14.2%	14.1µM*	?	?	.
COc1ccccc1OCCC(=O)OCC(=O)Nc1ccc(S(=O)(=O)N2CCOCC2)cc1	.	1.2%	.	-17.5%[46 µM]	?	.
CCCCNC(=O)C1CCN(C/C(C)=C/c2ccccc2)CC1	30.6	1.4%	-3.3%	2.7%	?	5.5
COc1ccc(C(=O)Nc2ccc(S(=O)(=O)NC(C)(C)C)cc2)cc1[N+](=O)[O-]	.	1.9%	.	.	17.8µM*	.
Cc1ccccc1OCC(=O)NN1C(=O)C2C3C=CC(O3)C2C1=O (stereo not given)	.	-1.1%	.	6.3%[46 µM]	8.91µM*	.
COC(=O)CCCCCN1C(=O)NC(c2ccccc2)C(C(=O)OCc2ccccc2)=C1C (stereo not given)	-92.3*	-0.4%	-6.4%	?	?	.
CCN(CC)C(=O)CSc1nc2ccccc2c(=O)[nH]1	?	3.6%	8.91µM*	-16.7%	?	-8.0
NNC(=O)c1nnn(-c2nonc2N)c1CN1CCc2ccccc2C1	.	1.9%	.	-14.3%[46 µM]	3.98µM*	.
CNc1nn(-c2cccc(Cl)c2)nc1N	?	-5.3%	-17.6%	?	2µM*	-2.7
Cc1ccc(OCCN2C(=O)C(=O)c3cccc(C)c32)cc1	.	-0.2%	.	?	0.199µM*	.
Cc1ccc(Cn2c(CNC(=O)c3ccccc3Br)nc3cccnc32)cc1	.	.	.	4.6%[46 µM]	.	.
COc1ccc2[nH]c(=O)c(C(c3nnnn3C(C)(C)C)N(Cc3ccco3)CC3CCCO3)cc2c1 (stereo not given)	-0.7	-3.6%	?	21.3%	?	2.0
CC(C)CC1N=C2c3ccccc3N=C(SCC(=O)NCCc3ccc(Cl)cc3)N2C1=O (stereo not given)	.	.	.	-5.1%[46 µM]	.	.
Cc1ccc(S(=O)(=O)Nc2ccc3c(c2)OCCO3)cc1C	.	1.9%	.	19.7%[46 µM]	?	.
COc1ccc(C(=O)CSc2nnc(NC(=O)C3CC(=O)N(c4ccccc4C)C3)s2)cc1 (stereo not given)	13.4	3.8%	-11.7%	-12.4%	11.2µM*	-6.3
CNc1nc(-c2ccccc2)[n+](-c2ccc(C)cc2)s1	38.7	.	.	?	2.51µM*	0.2
CCOC(=O)C1CCC(CN(Cc2ccc(Cl)cc2)S(=O)(=O)c2ccc(F)c(C(=O)Nc3cccc(F)c3)c2)CC1 (stereo not given)	.	.	.	-9.6%[46 µM]	.	.
O=C(CSc1nc2c([nH]c3ccccc32)c(=O)n1-c1ccccc1)NCc1ccc(F)cc1	.	.	.	6.1%[46 µM]	.	.
Cc1ccc(-c2nnc(SCC#N)n2N)cc1	-82.7*	0.0%	?	0.1%	-8.7%	-10.1
O=C1CSC(=Nc2ccccc2Cl)N1	-16.2	7.8%	15.8µM*	3.3%	?	-9.9
CCOC(=O)c1c(NC(=O)Cc2cccs2)sc(C(=O)NC2CCCCC2)c1C	17.2	4.5%	-18.6%	5.6%	6.4%	-4.3
